p-CIP stab down: compounds decreasing mouse p/CIP protein stability; AID 1984; decrease of EGFP signal, % at 10 µM; 290,000 tested, 0.01% active; F442A p/CIP-EGFP cells, EGFP fluorescence, 16 h; Q05BA5;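 active = EGFP signal decrease of at least 30% at 10 µM or well 3 SD below plate mean, unless failing retest; inactive = the rest, including hits failing retest or dose response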
Mot1-301 SUMO: SUMOylation pathway inhibition by Mot1-301 growth rescue. S. cerevisiae Mot1-301 growth rescue, ATP luminescence, 38.5C; percent above DMSO median, 100 means doubled. growth rescue, % at 18.8 µM. 320,000 tested, 1% active. AID 2716;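 active = every valid replicate shows activation above 250% relative to neutral control wells; inactive = the rest, any valid replicate at or below 250%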
PHOSPHO1 block: blocks human PHOSPHO1 phosphatase activity; recombinant PHOSPHO1, absorbance phosphatase assay; inhibition, % at 13.3 µM; 290,000 tested, 1.1% active; Q8TCT1; in the data active = inhibition above about 60%
HDAC3 inh: human HDAC3 inhibition; O15379; recombinant HDAC3, fluorogenic peptide/trypsin coupled, fluorescence; inhibition, % at 8.3 µM; 320,000 tested, 0.15% active; in the data active = inhibition above about 26%, passing the limit was not always enough; inconclusive = no clear call, values can overlap the other calls
GASC-1 inh: blocks human GASC-1 demethylase activity | GST-JMJD2C(1-420) H3K9me3 demethylation, DELFIA europium | Q9H3R0 | 330,000 tested, 0.069% active | inhibition, % at 2.35 µM | AID 2099;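 active = more than half of a compound's replicate wells show inhibition beyond 50%, single wells judged on their own value; inconclusive = some, but no more than half, of replicates pass 50% inhibition; inactive = no replicate passes 50% inhibition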;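 also: signal counts dimethyl H3K9 product captured on neutravidin plate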
Target sequence (Q9H3R0 1-420 limits assumed): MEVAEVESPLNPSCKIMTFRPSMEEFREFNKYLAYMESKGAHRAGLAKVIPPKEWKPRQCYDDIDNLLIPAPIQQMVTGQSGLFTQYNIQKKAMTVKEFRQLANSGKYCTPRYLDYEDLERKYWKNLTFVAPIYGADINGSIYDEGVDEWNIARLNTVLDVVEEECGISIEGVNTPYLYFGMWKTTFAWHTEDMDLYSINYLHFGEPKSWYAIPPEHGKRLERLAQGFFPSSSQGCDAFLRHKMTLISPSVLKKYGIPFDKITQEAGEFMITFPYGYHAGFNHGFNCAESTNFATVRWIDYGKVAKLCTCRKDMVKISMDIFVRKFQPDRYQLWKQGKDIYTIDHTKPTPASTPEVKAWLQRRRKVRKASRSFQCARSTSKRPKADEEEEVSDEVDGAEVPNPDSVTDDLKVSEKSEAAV
PvdQ inh: blocks Pseudomonas aeruginosa PvdQ acylase activity | purified PvdQ acylase, fluorescence plate reader | inhibition, % at 10 µM | 340,000 tested, 0.063% active; in the data active = inhibition above about 30%, passing the limit was not always enough; inconclusive = no clear call, values can overlap the other calls
Numbers stand for hits; n = inactive; u = inconclusive; x = no result given; + = active, no number. This is a sample that favours compounds with a hit; in the whole collection about 2.2% have one here.

SMILES	p-CIP stab down	Mot1-301 SUMO	PHOSPHO1 block	HDAC3 inh	GASC-1 inh	PvdQ inh
Cc1c(OCC(=O)NCC2CCC(C(=O)O)CC2)ccc2c(-c3ccccc3)cc(=O)oc12 (centres undefined)	n	n	n	n	u	n
Cn1c(SCC(=O)Nc2ccc3nc(SCC(=O)NC4CC4)sc3c2)nnc1-c1ccccc1	n	n	n	n	n	n
Cc1c(Br)cnn1C(C)C(=O)N1CCN(c2ccc(F)cc2)CC1 (centres undefined)	x	n	x	n	n	n
C[C@H](CO)N1C[C@H](C)[C@@H](CN(C)C)Oc2c(NC(=O)CCCCCC(=O)Nc3ccccc3N)cccc2C1=O	x	n	x	67	n	n
Cc1ccccc1NC(=O)CN1C(=O)CSc2ccc(S(=O)(=O)N3CCCCC3)cc21	n	n	n	n	n	n
CCOc1ccc(CNS(=O)(=O)c2c(C)nc3sccn3c2=O)cc1OC	n	n	n	n	n	n
CCSCc1nnc(SCC(=O)Nc2nccs2)n1CC	n	n	60.0	n	n	n
COc1ccc(NC(=O)Cn2ccc(C(F)(F)F)n2)cc1S(=O)(=O)N1CCOCC1	x	n	x	n	n	n
Cc1nnc(N/N=C/c2ccc(-c3ccccc3F)o2)n1N	n	n	n	n	n	n
C=CCC1(CC=C)CCCN1C(=O)c1cc(COc2cncc(Cl)c2)on1	n	n	65.8	n	n	n
C=CCn1c(SCc2nc3ccccc3[nH]2)nnc1-c1ccc(OC)cc1	n	n	91.4	n	n	n
CCCCCNCC(=O)Nc1cccc(C(=O)Nc2cccc(C(F)(F)F)c2)c1	n	n	n	n	n	n
O=C(CCC(=O)Nc1ccc(F)cc1)N/N=C/c1ccccc1O	n	n	n	n	n	n
C[C@H](CO)N1C[C@H](C)[C@@H](CN(C)Cc2ccccc2)Oc2ccc(NC(=O)CCCCCC(=O)Nc3ccccc3N)cc2C1=O	x	n	x	75	n	n
Cn1cnnc1SCc1ccc(-c2ccc(Br)cc2)o1	n	n	84.6	n	n	n
Cn1cnnc1SCc1ccccc1	n	x	n	n	n	n
Cc1cc(NC(=O)c2cc([N+](=O)[O-])cc([N+](=O)[O-])c2C)no1	n	n	n	n	n	88.2
Cc1ccc(CN2CCNC(=O)C2CC(=O)NC2CCCCCC2)o1 (centres undefined)	n	347.3	n	n	n	n
COC(=O)Cn1c(O)c(N=NC(=O)CNC(=O)c2ccncc2)c2ccccc21	n	n	64	n	n	n
COC(=O)c1ccc(-n2nnnc2SC)cc1	n	x	81.2	n	n	n
CC(NC(=O)COC(=O)c1cc([N+](=O)[O-])ccc1N1CCOCC1)c1ccc(F)cc1 (centres undefined)	x	n	x	n	n	n
Nc1ccccc1C(=O)N1O[C@@H]2C=C[C@H]1C2	x	x	x	x	x	n
COc1ccc(C(=O)CSc2cc(C)[nH]c(=O)n2)cc1	n	n	n	61	n	n
COc1ccccc1/C=C/CN1CCC(Oc2cc(C(=O)NC3CC3)ccc2OC)CC1	n	n	64.9	n	n	n
CC(C)(C)c1ccc(-c2n[nH]c(=S)n2C2CCCC2)cc1	n	n	91	n	n	n
SMILES	p-CIP stab down	Mot1-301 SUMO	PHOSPHO1 block	HDAC3 inh	GASC-1 inh	PvdQ inh
COC(=O)c1[nH]nc(-c2ccccc2)c1-c1ccccc1	x	n	x	n	n	n
CNc1nc(-c2ccccc2)[n+](-c2ccc(C)cc2)s1	n	n	89.9	42.1	n	n
Cc1cc(SC2CCOC2=O)nc2ccccc12 (centres undefined)	n	n	n	n	n	n
C#CCSc1nnc(-c2ccc([N+](=O)[O-])cc2)o1	n	n	n	n	n	n
Cn1c(CCNC(=O)OC(C)(C)C)n[nH]c1=S	n	n	79	n	n	n
CCNC(=S)NC(=NCc1cccnc1)Nc1nc(C)cc(C)n1	n	n	n	n	75.8	n
O=[N+]([O-])c1ccc(N2CCCCC2)cc1	n	n	n	n	n	47.9
C=CCn1c(SCc2nc3ccccc3[nH]2)nnc1-c1cccc(OC)c1	n	n	71.2	n	n	n
O=c1ccc(N=Nc2ccccc2)ccc1O	n	n	n	n	n	n
FC(F)(F)c1ccccc1Nc1nccs1	n	n	95	n	n	n
COc1ccccc1OCCCCN1CCCCC1	n	n	n	n	n	n
O=C(NNC(=O)c1ccc(Br)s1)c1cccc(Cl)c1	x	n	x	n	n	n
CCOC(=O)c1cn(CC)c2ccc(Br)cc2c1=O	n	n	78	n	n	n
Cn1c(-c2ccc(C(C)(C)C)cc2)n[nH]c1=S	n	n	69	n	n	n
CC(NC(=O)c1cc(-c2ccncc2)nc2ccc(Cl)cc12)C1CCCO1 (centres undefined)	n	340.8	n	n	n	n
CCCNC(=O)Nc1ccc(C(F)(F)F)cc1	n	n	n	n	n	n
O=C1CCC(/C=C/c2ccccc2)=NN1Cc1ccccc1Cl	n	n	n	n	n	n
CC1CCN(S(=O)(=O)c2ccc(C(=O)Nc3nnc(-c4ccccn4)o3)cc2)CC1	n	n	71	x	n	n
COc1cc(NC(=O)Cn2cnc3c(nc4n3CCCCC4)c2=O)cc(OC)c1OC	n	n	75	n	n	n
CN(C)c1ccc(/C=N/OC(=O)Nc2ccccc2Cl)cc1	n	n	n	n	n	n
CCOc1ccccc1N1CN(CC)CNC1=S	n	355.1	n	n	n	n
COc1c(Cl)cc(C(=O)NCc2ccco2)cc1Cl	n	n	n	n	n	n
COc1cc(C)c(Br)cc1S(=O)(=O)NCCN1CCOCC1	n	n	n	n	n	n
CCc1cccc(NC(=O)[C@@H]2CCCN2C2=NS(=O)(=O)c3ccccc32)c1	x	n	x	n	n	n
CCn1c(=S)sc2c(=O)[nH]c(SCC(=O)Nc3cc(OC)ccc3OC)nc21	n	n	n	n	n	n
SMILES	p-CIP stab down	Mot1-301 SUMO	PHOSPHO1 block	HDAC3 inh	GASC-1 inh	PvdQ inh
COc1cccc(C(=O)Nc2nc(-c3ccc(S(=O)(=O)N4CCOCC4)cc3)cs2)c1	n	255	n	n	n	n
O=C(NCCO)Nc1ccc(Cl)cc1	n	n	68.6	n	n	n
CCOC(=O)C1CCN(Cc2cccc(Oc3ccccc3)c2)CC1	n	n	n	n	n	n
CSCC[C@H](NC(=O)[C@@H]1Cc2c([nH]c3ccccc23)C2c3ccccc3C(=O)N21)C(=O)NCC1CCCO1 (some centres undefined)	n	793.0	n	n	n	n
CCc1cccc(NC(=O)CSC2=NS(=O)(=O)c3ccccc32)c1	n	n	94.2	36.3	n	n
O=C(Nc1nc2c(Br)cccc2s1)C1CC1	n	n	n	46	n	n
O=C(NNC(=O)C1CCN(C(=O)Nc2ccccc2)CC1)c1ccc(F)cc1	x	n	x	n	n	n
O=C1C(=C2CCCCC2)SC(=S)N1Cc1ccco1	n	n	69.9	n	n	n
OCC[C@H]1C[C@@H](O)[C@H](O)[C@@]2(CCCCO2)O1	x	n	x	n	n	n

Assay outcomes from PubChem BioAssay.
